Measurements taken from PubChem BioAssay AID1233 (SRMLSC, 2008).
Measured potencies and affinities stand elsewhere. Calls of active or inactive are those of the source.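 The calls were made as follows: active = a dose-response curve fit returns a half-maximal inhibitory concentration, extrapolated values included; inactive = the fit returns no such concentration.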

Target: HMG-CoA reductase [Enterococcus faecalis] (UniProt Q9FD70)
Test: inhibitors of E. faecalis class II HMGR, confirmation, biochemical, Enterococcus faecalis (AID 1233)

Structure (SMILES)	outcome
COc1ccc(C(=O)CSc2nnnn2Cc2ccccc2)cc1	inactive
Cc1cccc(N/N=C(\C#N)S(=O)(=O)C(C)(C)C)c1	inactive
Cc1nn(Cc2ccc(Cl)cc2)c(Cl)c1/C=N/NC(=O)CNc1ccccc1F	inactive
Cn1c(SCC(=O)c2ccc(F)cc2)nnc1-c1cccnc1	inactive
O=[N+]([O-])c1ccc(C(=Nc2cccc3ccccc23)N2CCOCC2)cc1	inactive
S=c1[nH]c2cc(Cl)ccc2s1	inactive
Cc1cc(C)c2c(=O)[nH]c(SCC(=O)N(C)C)nc2n1	inactive
COc1cccc(NC(=O)c2cc(-c3ccncc3)nc3c(C)cc(C)cc23)c1	inactive
COc1ccc(N=c2ssnc2Cl)cc1	inactive
CCN(CCNCC(O)COCc1ccc(Cl)cc1)c1cccc(C)c1 (stereo not given)	inactive
O=c1cc(CSc2ccc([N+](=O)[O-])cc2)nc2sccn12	inactive
O=C(c1ccco1)N1CCCN(Cc2cn[nH]c2-c2ccc(-c3ccccc3)cc2)CC1	inactive
CN(C)S(=O)(=O)c1cccc(NC(=O)Cn2cc(C(F)(F)F)cc(Cl)c2=O)c1	inactive
COc1ccc(CNC(=O)C2CCCN2S(=O)(=O)c2ccc(Cl)cc2)cc1 (stereo not given)	inactive
CC(C)CC(O)(CC(C)C)C(=O)NNc1ccccc1	inactive
Cn1nnnc1SCC(=O)c1ccc(Br)s1	inactive
COc1ccc2ccc(=O)oc2c1	inactive
COc1ccc(CCNC(=O)CCNC(=O)c2ccc(Cl)cc2)cc1OC	inactive
CCc1c(C#N)c(N)nc(SCC(=O)OCc2ccccc2)c1C#N	inactive
O=C(NCC(=O)N(Cc1cccs1)C(C(=O)NC1CCCC1)c1ccncc1)c1ccco1 (stereo not given)	inactive
COc1ccccc1C(=O)NNC(=O)c1ccc(NC(=O)c2ccccc2)cc1	inactive
COc1cc(OC)cc(C(=O)NC(C(=O)O)C23CC4CC(CC(C4)C2)C3)c1 (stereo not given)	inactive
Cc1cc(Cl)ccc1Oc1nccc(N(C)C)c1C#N	inactive
N#Cc1c2c(c(-c3ccccc3Cl)[nH]c1=S)CCCC2	inactive
COc1ccc(N(C(C)C(=O)N/N=C/c2ccc(OC(C)C)cc2)S(C)(=O)=O)cc1 (stereo not given)	inactive
